# In the supplement of paper PMC10338343:
# ± gives the standard deviation.
# Test system: EfPiwi piRISC loaded with L1MC piRNA (26 nt)
# Test: pre-steady-state target cleavage rate (min^-1); auxiliary factor: 500 nM Ephydatia muelleri Gtsf1; guide: L1MC piRNA 5'p-UAACUAAAUACUAUGCAAGCUGUAGG; MIWI and MILI are mouse PIWI proteins and EfPiwi is from a freshwater sponge; tags in brackets are library labels; higher = faster piRNA-guided slicing of the target
# Method: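 Cleave-'n-Seq: a library of target RNAs (target site in constant flanks) at […] was incubated with 1 nM active freshwater sponge Ephydatia fluviatilis Piwi piRISC (synthetic 5'-monophosphorylated piRNA guide) with or without 500 nM EmGtsf1 at 33 °C for 1 min to 16 h. Uncleaved targets were sequenced and the pooled three trials fitted to a burst-and-steady-state model to give the pre-steady-state cleavage rate (min^-1). Sequence is the target site only. Fits with R² ≤ 0 are excluded.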
row,Sequence,pre-steady-state target cleavage rate
1,UCCUCCUACAGCUUGCAUUAGUAUUUAGUUA,0.00479 ± 0.0038
2,UCCUGGAUGAGCUUGUCAUAGUAUUUAGUUA,0.00721 ± 0.0027
3,UCCUCGUACAGCUUGCAUAGUAUUUAGUUA,0.163 ± 0.036
4,UCCUGCUAGAGCUUGCAUAGUAUUUAGAAA,0.00419 ± 0.0022
5,UCCUGGAACAGCAAGCAUAGUAUUUAGUUA,0.00853 ± 0.0027
6,UCCUCGUACAGCUUGCAUAGUAUUUACAAA,0.00271 ± 0.0024
7,UCCUCCUACAGCUUGCAUAGUAAAUAGUAA,0.00375 ± 0.0025
8,UCCUCCUACUCGUUGCAUAGUAUUUAGAAA,0.004 ± 0.0035
9,UCCUGGAACAGCUUCGAUAGUAUUUAGUUA,0.00251 ± 0.0023
10,UCCUCCUAGAGCUUGGAUAGUAUUUAGUUA,0.0312 ± 0.0067
11,UCCUGGAUGUGCUUGCAUAGUAUGUUAGUUA,0.00406 ± 0.0038
12,UCCUGCUACAGCUUGCAUAGUAUUUAGUUG [g2:g25:cont:t1G],0.00685 ± 0.0019
13,UCCUCCUACAGCAUGGAUAGUAUUUAGUUA,0.096 ± 0.023
14,UCCUGGAACAGCUUGGAUAGUAUAUAGUUA,0.00939 ± 0.0043
15,UCCUGGUAGUGCUUGCAUAGUAUUUAGUAA,0.00326 ± 0.0024
16,UCCUCCUCCAGCUUGCAUAGUAUUUAGUUA,0.194 ± 0.056
17,UCCUCCUUCAGCUUGCAUAGUAUUUACUUA,0.00514 ± 0.0032
18,UCCUGGAUGUGCUUGCAUAGUAUUUAGGUUA,0.00262 ± 0.0021
19,UCCUGGAUCAGCCUUGCAUAGUAUUUAGUUA,0.0303 ± 0.0094
20,UCCUGGAUGUCGAACGUUAGUAUUUAGUCA,< 0.0001

row,Sequence,pre-steady-state target cleavage rate
1,UCCUGCUACACCUAGCAUAGUAUUUAGUUA,0.0171 ± 0.0054
2,UCCUCGUACAGCUUGCUUAGUAUUUAGUUA,0.0519 ± 0.012
3,UCCUCCUACAGCUUGCAUAGUAAAUUCAAA,0.00279 ± 0.0021
4,UCCUCCUACAGCUUGCAUAGUAAAAAGAAA,0.00287 ± 0.0026
5,UCCUGGAUCAGCUUGCAUAGUAUUUUCAAA,0.00307 ± 0.0027
6,UCCUGCUACAGCUUGCAUAGUAAAUAGUUA,0.00532 ± 0.0029
7,UCCUGGUACAGCUUGCAUACUAUUUAGAAA,0.00236 ± 0.0018
8,UCCUGGAUCAGCAUGCAAAGUAUUUAGUUA,0.0037 ± 0.0031
9,UCCUCCUACAGCUUGCAUAGUAUUUAGAUUA,0.0103 ± 0.0044
10,UCCUGCUACUGCUUCCAUAGUAUUUAGUUA,0.00205 ± 0.0016
11,UCCUGGAUCAGCGUUGCAUAGUAUUUAGUUA,0.021 ± 0.0057
12,UCCUGGAUGUUCUUGCAUAGUAUUUAGUUA,0.173 ± 0.068
13,UCCUCCUACAGCUUGCAUAGUCAUUUAGUUA,0.00268 ± 0.0025
14,UCCUGGAACAGCUUGCAUAGUAUUUAGCUUA,0.00529 ± 0.0018
15,UCCUGGUCACAGCUUGCAUAGUAUUUAGUUA,0.00857 ± 0.0072
16,UCCUGGAACAGCUUUGCAUAGUAUUUAGUUA,0.0309 ± 0.0082
17,UCCUGGAACACGCUUGCAUAGUAUUUAGUUA,0.0331 ± 0.011
18,UCCUGGAUCAGCUUGCAAAGUAUUUAGAUA,0.00558 ± 0.0029
19,UCCUCCUACAGCUUGGAUUGUAUUUAGUUA,0.0225 ± 0.0082
20,UCCUGGUAGAGCUUGCAUAGUAUUUAGAAA,0.00392 ± 0.0022
